The supplement of paper PMC11732987, “Enantioselective OTUD7B fragment discovery through chemoproteomics screening and high-throughput optimisation” (Communications Chemistry, 2025)

Assays:
Assay in all cases: log2 ratio of Biotin-Ahx-Ub-VS probe labelling (fragment/DMSO); higher = less target engagement (more negative = stronger competition), active = hit call of the paper (q ≤ 0.05, log2 ratio ≤ -1)
Details in all cases: compound concentration: 200 uM; treatment time: 3 h
USP19 = target: T1, USP19 (UniProt O94966)
T1 sequence (whole entry): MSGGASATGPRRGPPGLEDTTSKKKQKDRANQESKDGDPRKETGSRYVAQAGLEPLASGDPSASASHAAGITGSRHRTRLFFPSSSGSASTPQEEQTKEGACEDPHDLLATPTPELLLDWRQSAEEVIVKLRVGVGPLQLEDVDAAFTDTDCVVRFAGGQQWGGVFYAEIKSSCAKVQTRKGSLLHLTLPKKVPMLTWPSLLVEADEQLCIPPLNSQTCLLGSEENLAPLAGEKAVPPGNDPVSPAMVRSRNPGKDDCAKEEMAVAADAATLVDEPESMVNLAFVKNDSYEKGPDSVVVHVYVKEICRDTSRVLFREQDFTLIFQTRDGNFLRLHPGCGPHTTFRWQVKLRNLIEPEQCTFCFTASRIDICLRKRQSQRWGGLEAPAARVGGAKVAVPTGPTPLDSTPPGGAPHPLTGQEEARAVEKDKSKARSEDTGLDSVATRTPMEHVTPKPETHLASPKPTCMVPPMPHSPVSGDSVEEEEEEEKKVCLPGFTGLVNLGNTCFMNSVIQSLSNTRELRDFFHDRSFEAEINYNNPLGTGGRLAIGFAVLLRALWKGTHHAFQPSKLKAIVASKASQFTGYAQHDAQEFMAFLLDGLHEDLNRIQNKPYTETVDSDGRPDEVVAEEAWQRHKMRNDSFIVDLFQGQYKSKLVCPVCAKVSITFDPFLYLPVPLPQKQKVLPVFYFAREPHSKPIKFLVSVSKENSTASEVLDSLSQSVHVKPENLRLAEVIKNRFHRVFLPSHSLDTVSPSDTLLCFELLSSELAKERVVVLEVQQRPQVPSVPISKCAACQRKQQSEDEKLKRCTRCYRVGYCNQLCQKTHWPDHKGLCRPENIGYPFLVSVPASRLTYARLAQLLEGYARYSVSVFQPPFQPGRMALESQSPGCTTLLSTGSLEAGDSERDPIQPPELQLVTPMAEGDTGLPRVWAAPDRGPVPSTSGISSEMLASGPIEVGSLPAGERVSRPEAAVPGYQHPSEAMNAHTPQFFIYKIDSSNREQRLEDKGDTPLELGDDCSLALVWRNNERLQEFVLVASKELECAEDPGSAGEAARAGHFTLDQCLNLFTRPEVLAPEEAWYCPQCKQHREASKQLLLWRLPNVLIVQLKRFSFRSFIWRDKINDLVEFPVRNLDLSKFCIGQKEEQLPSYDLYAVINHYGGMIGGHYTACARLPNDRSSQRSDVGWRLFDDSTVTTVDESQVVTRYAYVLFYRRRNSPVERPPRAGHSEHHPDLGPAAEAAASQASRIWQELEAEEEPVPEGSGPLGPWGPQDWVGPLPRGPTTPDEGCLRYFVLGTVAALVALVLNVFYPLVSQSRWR
Procedure, shortened: (§1)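 Each value is an average log2 ratio of fragment to vehicle, tested by unpaired t-test. The underlying Spectronaut label-free quantities were global-median-normalised, and only proteins with ≥2 unique peptides were included. Triplicate HEK293T lysate samples (495 µg) were exposed to fragment at 200 µM or vehicle for 3 h, then to Biotin-Ahx-Ub-VS at 0.5 µM final for 1 h, before NeutrAvidin enrichment of labelled DUBs, LysC and trypsin digestion, and diaPASEF LC-MS/MS.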

USP22 = target: T2, USP22 (UniProt Q9UPT9)
T2 sequence (whole entry): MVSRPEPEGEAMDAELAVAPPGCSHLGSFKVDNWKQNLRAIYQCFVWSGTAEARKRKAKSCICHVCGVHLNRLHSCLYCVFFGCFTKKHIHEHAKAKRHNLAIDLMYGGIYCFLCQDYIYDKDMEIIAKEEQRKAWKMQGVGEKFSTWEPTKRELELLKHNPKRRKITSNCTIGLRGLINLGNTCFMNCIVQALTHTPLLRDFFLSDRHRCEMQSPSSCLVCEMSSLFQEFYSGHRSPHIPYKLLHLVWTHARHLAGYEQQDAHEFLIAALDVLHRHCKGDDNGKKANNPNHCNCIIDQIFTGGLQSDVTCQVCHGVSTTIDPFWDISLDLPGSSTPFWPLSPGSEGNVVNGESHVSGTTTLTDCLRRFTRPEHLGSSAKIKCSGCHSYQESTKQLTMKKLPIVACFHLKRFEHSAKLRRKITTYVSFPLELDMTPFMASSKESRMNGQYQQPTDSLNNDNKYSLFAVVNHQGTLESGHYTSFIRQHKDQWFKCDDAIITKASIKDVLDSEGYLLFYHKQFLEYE
Procedure, shortened: as §1

USP24 = USP24 (UniProt Q9UPU5)
Procedure, shortened: as §1

USP25 = target: T3, USP25 (UniProt Q9UHP3)
T3 sequence (whole entry): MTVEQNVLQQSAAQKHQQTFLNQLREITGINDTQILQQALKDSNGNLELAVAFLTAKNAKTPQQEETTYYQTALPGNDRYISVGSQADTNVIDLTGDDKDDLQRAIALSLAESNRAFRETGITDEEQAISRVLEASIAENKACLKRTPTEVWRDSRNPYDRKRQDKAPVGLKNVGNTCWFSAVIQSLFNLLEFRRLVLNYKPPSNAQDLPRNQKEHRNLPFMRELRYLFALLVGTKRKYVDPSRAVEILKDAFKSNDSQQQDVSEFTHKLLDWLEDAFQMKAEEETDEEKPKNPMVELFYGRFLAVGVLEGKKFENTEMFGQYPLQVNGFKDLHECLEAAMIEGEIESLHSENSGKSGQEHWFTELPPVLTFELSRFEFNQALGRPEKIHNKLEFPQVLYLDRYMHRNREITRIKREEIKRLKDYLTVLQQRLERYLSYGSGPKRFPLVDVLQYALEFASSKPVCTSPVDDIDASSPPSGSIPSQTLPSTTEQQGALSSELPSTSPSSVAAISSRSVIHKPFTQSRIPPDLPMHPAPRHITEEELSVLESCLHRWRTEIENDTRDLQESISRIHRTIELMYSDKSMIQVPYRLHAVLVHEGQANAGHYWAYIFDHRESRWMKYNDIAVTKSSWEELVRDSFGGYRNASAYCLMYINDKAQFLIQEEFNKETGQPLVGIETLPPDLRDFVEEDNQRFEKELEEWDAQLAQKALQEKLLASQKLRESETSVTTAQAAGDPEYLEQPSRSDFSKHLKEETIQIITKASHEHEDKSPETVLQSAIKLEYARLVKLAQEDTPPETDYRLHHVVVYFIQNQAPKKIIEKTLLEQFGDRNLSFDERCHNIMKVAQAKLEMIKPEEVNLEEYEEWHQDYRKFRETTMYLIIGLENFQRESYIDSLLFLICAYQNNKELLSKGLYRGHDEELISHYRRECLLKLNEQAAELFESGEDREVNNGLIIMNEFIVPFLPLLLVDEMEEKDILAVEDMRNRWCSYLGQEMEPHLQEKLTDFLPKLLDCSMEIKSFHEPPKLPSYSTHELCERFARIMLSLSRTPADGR
Procedure, shortened: as §1

USP28 = target: T4, USP28 (UniProt Q96RU2)
T4 sequence (whole entry): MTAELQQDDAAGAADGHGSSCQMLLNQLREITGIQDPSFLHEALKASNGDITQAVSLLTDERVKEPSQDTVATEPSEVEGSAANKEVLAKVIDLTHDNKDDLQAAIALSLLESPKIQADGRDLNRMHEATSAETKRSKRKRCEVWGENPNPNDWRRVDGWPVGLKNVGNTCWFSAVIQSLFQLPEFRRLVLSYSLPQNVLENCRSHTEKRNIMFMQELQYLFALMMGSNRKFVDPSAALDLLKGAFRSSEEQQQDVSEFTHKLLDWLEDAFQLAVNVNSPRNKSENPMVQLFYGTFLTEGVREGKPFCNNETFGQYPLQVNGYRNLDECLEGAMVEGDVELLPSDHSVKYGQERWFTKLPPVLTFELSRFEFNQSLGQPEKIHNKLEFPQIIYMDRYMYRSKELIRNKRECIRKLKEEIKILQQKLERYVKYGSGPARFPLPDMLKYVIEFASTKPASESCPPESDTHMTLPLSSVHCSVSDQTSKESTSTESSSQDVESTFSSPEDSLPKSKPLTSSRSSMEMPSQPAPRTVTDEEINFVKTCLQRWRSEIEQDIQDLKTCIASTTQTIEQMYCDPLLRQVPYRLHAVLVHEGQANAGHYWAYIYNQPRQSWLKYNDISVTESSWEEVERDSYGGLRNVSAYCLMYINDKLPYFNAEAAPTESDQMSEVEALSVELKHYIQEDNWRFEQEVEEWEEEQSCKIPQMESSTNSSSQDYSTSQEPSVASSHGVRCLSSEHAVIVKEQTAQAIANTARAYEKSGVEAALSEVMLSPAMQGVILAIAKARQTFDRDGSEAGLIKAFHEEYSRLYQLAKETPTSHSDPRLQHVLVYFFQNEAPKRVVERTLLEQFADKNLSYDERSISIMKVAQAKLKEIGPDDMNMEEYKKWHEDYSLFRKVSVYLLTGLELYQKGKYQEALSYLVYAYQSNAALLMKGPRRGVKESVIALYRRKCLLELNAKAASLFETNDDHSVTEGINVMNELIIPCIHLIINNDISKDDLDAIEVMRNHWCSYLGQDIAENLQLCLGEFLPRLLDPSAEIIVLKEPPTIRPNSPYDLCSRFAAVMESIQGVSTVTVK
Procedure, shortened: as §1

Measured: log2 ratio of Biotin-Ahx-Ub-VS probe labelling

Chain of USP24 (Q9UPU5 whole entry): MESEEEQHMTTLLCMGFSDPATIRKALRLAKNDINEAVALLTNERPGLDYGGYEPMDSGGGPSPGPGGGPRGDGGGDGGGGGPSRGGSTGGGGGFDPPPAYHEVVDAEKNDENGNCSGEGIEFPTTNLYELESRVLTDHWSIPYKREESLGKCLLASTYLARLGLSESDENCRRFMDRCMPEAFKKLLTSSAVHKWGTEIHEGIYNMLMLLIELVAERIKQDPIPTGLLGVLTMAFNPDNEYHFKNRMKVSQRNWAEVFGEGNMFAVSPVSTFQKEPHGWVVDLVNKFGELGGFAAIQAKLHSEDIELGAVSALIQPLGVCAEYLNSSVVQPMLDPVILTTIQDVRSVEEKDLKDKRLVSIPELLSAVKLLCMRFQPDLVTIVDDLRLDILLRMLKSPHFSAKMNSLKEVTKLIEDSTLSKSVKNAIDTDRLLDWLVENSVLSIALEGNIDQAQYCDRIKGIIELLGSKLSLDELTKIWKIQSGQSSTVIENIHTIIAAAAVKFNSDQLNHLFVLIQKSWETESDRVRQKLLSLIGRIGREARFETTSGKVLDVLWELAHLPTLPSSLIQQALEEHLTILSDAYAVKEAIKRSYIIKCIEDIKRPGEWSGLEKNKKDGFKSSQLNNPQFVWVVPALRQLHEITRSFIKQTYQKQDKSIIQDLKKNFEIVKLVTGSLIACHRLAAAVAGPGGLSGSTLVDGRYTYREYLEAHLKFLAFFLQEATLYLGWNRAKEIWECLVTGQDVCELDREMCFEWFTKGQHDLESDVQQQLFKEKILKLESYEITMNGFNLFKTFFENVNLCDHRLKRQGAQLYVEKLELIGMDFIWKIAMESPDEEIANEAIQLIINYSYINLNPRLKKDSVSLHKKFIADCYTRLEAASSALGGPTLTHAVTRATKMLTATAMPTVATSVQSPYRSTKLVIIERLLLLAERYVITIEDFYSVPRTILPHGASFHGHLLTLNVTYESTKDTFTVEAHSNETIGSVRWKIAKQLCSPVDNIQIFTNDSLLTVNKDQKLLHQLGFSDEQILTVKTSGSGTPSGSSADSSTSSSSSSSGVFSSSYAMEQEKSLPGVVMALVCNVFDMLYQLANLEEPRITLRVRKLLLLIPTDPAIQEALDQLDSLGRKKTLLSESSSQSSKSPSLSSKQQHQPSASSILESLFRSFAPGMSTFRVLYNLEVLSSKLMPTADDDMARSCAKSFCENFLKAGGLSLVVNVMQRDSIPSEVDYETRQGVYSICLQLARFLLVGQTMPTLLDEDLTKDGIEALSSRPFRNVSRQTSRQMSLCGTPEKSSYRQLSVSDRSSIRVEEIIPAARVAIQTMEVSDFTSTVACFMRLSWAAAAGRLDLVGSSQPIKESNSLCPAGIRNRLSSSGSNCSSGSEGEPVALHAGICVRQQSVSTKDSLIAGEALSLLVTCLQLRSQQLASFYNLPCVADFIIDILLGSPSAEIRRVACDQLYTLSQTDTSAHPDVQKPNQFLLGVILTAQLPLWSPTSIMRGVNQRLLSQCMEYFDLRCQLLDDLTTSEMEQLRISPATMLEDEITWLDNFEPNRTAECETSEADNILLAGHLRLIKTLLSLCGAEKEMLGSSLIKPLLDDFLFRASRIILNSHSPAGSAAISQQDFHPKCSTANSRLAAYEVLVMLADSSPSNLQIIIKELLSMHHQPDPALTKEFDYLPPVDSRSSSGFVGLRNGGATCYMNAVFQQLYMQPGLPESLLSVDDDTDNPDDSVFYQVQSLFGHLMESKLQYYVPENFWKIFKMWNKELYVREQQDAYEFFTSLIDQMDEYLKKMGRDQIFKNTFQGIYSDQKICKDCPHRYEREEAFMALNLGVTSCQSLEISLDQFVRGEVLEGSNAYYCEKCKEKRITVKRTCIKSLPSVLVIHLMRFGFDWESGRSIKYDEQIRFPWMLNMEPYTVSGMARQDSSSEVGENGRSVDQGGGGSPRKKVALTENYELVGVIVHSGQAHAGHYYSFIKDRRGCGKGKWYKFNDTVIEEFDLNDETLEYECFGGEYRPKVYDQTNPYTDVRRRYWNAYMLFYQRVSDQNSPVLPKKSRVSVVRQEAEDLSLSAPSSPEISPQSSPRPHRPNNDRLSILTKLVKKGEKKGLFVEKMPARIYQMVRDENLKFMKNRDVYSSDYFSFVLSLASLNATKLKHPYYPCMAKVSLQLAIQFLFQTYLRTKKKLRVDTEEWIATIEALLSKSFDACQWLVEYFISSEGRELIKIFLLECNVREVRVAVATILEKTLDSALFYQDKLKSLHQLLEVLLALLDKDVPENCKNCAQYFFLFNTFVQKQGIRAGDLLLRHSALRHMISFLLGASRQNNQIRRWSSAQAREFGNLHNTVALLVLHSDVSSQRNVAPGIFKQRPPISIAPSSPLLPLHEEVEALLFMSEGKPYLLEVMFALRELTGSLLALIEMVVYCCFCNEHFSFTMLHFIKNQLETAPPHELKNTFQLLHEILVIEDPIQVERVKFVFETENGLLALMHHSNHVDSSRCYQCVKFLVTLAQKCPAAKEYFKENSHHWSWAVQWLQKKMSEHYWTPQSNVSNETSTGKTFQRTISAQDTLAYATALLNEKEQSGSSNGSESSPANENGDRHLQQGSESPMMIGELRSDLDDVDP

Cl.O=C(CCl)N1CCc2ncncc2C1
inactive: USP19 -0.554 | USP22 -0.0201 | USP24 -0.491 | USP25 -0.276 | USP28 -0.582
